IDH1 R132H inh: human IDH1 R132H inhibition | O75874 | IDH1-R132H enzyme, NADPH consumption, diaphorase/resazurin fluorescence | Potency, µM (highest dose often 76.6 µM), actives largely listed as inhibitors | hit rate 0.093% among 390,000; also: nearly all actives have a fitted effect of over 65% in size
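IDH1-R132H (0.5 ug/mL dispensed) in pH 7.5 Tris buffer was preincubated 30 min with compound, then given a substrate mix of 0.016 mM NADPH and 2 mM alpha-KG for 80 min at room temperature; remaining NADPH was read by diaphorase/resazurin fluorescence.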
PLK1 PBD inh: blocks phosphopeptide binding to human PLK1 polo-box domain | Potency, µM, most hits filed as inhibitors | AID 720504 | P53350 | Plk1 PBD binding of FITC phosphopeptide, fluorescence polarization | hit rate 2.8% among 360,000; also: series mostly up to about 57 µM; nearly all actives have a fitted effect of over 65% in size
VDR inh: blocks the human vitamin D receptor; P11473; Potency, µM, actives largely listed as inhibitors; VDR-SRC2-3 peptide fluorescence polarization, 2 h; hit rate 0.93% among 400,000
Target sequence (P11473 whole entry, looked up): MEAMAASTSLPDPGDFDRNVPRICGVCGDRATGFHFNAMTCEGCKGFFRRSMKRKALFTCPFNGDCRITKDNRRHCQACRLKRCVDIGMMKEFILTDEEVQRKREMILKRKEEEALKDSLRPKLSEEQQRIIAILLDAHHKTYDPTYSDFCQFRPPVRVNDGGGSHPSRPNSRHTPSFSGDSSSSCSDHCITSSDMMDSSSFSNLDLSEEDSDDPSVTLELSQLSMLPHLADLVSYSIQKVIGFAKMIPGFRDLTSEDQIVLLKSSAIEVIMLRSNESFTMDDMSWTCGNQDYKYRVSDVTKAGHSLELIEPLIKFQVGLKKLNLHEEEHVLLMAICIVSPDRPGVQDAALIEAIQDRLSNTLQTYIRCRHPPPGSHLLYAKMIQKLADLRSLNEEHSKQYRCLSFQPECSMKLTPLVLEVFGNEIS
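Inhibition of the VDR/SRC2-3 peptide interaction is quantified by fluorescence polarization. Compounds (23 nl, pintool) incubate with the reagents for 2 hours at ambient room temperature.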
TrxR1 substrate: is turned over as a substrate by rat TrxR1 | AID 588456 | Potency, µM (top dose mostly 114 µM) | purified TrxR1 substrate turnover, NADPH consumption readout | O89049 | hit rate 0.01% among 390,000; also: nearly all actives have a fitted effect of over 50% in size
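Rat TrxR1, dispensed at 90 nM, was prereduced with 400 uM NADPH (final) for 5 min at ~22 deg C, then incubated with compound 15 min before 400 uM selenite. A first-read NADPH fluorescence drop versus no-compound background flagged substrates.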
Sfp PPTase inh: blocks B. subtilis Sfp PPTase activity; hit rate 3.5% among 310,000; Q9F4F7; AID 1490; Potency, µM, usual class: inhibitors; Biochemical Sfp PPTase activity, qHTS;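 also: the enzyme is Sfp with the accession as filed and its product quenches rhodamine fluorescence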
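With Hepes-Na pH 7.6 buffer containing 10 mM MgCl2, Sfp (15 nM) modified BHQ-2-YbbR (12.5 uM) using rhodamine-CoA (5 uM). Two reads 30 minutes apart at 525/598 nm yielded each well's rate.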
rTrxR1 inhibitor: rat TrxR1 inhibition | hit rate 1% among 390,000 | Potency, µM (highest dose often 114 µM), usual class: inhibitors | O89049 | AID 588453 | recombinant rTrxR1, NADPH fluorescence consumption, selenite substrate; also: nearly all actives have a fitted effect of over 65% in size
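Rat TrxR1 (90 nM in the dispensed reagent) was pre-reduced with 400 uM NADPH for 5 min at room temperature, then incubated with compound for 15 min. After 400 uM selenite was added, NADPH fluorescence (Ex 340/Em 450 nm) was followed for 8 min.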
Hits are given with their value; ! = not confirmed by another sample. Hits are enriched below; roughly 5.2% of the tested compounds scored in any of these assays. Calls follow the shape of the dose curve; as a rule, active = well fitted curve in the direction sought with a large enough effect; inconclusive = small, poorly fitted or top-dose-only effect, or another doubt; inactive = no such curve, though single readings can be large; an effect the other way counts as inactive or inconclusive.

`COc1ccc(C(C)=O)cc1CC(=O)N(Cc1ccccc1)c1ccccc1` gave IDH1 R132H inh inactive, PLK1 PBD inh 30µM, VDR inh inactive, TrxR1 substrate inactive, Sfp PPTase inh inactive and rTrxR1 inhibitor inactive.
Brc1ccccc1C1=Nn2c(nnc2-c2ccccc2)SC1 was read as IDH1 R132H inh inactive, PLK1 PBD inh inconclusive, VDR inh inactive, TrxR1 substrate inactive, Sfp PPTase inh 79.4µM and rTrxR1 inhibitor inactive.
S=C(Nc1cccnc1)Nc1cccc2cnccc12 was read as IDH1 R132H inh inactive, PLK1 PBD inh inconclusive, VDR inh inconclusive, TrxR1 substrate inactive, Sfp PPTase inh 11µM and rTrxR1 inhibitor inactive.
Screening Cc1ccc(NC(=O)Cn2nnc(C(=O)NCCc3ccccc3)c2N)c(C)c1 returned IDH1 R132H inh inactive, PLK1 PBD inh 5.97µM, VDR inh inconclusive, TrxR1 substrate inactive, Sfp PPTase inh inactive and rTrxR1 inhibitor inactive.
COc1ccccc1-c1csc(Nc2ccc(Oc3ccccc3)cc2)n1 was read as PLK1 PBD inh inactive.
Screening CCOc1ccc(C(O)(CCC(C)C)C(CN2CCOCC2)c2ccccc2)cc1 (stereo not drawn) returned IDH1 R132H inh inactive, PLK1 PBD inh inactive, VDR inh inactive, TrxR1 substrate inactive, Sfp PPTase inh inactive and rTrxR1 inhibitor inactive.
`O=C(Nc1ccccc1)N1CCCC2(CCN(C(=O)c3ccco3)CC2)C1` gave VDR inh inactive and Sfp PPTase inh inactive.
COc1ccc2ccc(=O)oc2c1CC(=O)C(C)C was read as IDH1 R132H inh inactive, PLK1 PBD inh inactive, VDR inh inactive, TrxR1 substrate inactive and rTrxR1 inhibitor inactive.
Screening Cc1ccnc2cc(Cl)cc(Cl)c12 returned TrxR1 substrate inactive and rTrxR1 inhibitor inactive.
CC(=O)CCc1oc2c([N+](=O)[O-])cccc2c1-c1ccc(C)o1 was read as IDH1 R132H inh inactive, PLK1 PBD inh inconclusive, VDR inh inactive, TrxR1 substrate inactive, Sfp PPTase inh 8.9µM and rTrxR1 inhibitor inconclusive.
CC(C)NC(=O)C1(c2ccccc2)CC1(Cl)Cl (stereo not drawn) was read as IDH1 R132H inh inactive, PLK1 PBD inh 13µM, VDR inh inactive, TrxR1 substrate inactive, Sfp PPTase inh inactive and rTrxR1 inhibitor inactive.
`CCOc1ccc(N2C(=O)C(CC(=O)Nc3ccc(F)cc3)N(Cc3ccccn3)C2=S)cc1` (stereo not drawn) gave IDH1 R132H inh inactive, PLK1 PBD inh inactive, VDR inh inactive, TrxR1 substrate inactive, Sfp PPTase inh inactive and rTrxR1 inhibitor inactive.
Cc1ccc(/C=N/NC(=O)Cn2nc(C)c([N+](=O)[O-])c2C)o1 was read as IDH1 R132H inh inactive, PLK1 PBD inh inactive, VDR inh inactive, TrxR1 substrate inactive, Sfp PPTase inh 45µM and rTrxR1 inhibitor inactive.
CN(Cc1ccccc1)C(=O)C1CCN(S(=O)(=O)c2cccc3nsnc23)CC1 was read as IDH1 R132H inh inactive, PLK1 PBD inh 3.4µM, VDR inh inconclusive, TrxR1 substrate inactive, Sfp PPTase inh inactive and rTrxR1 inhibitor inactive.
COc1ccc(C#Cc2c(-c3ccccc3)n(-c3ccccc3)c3ccc(CO)cc23)cc1 was read as IDH1 R132H inh inactive, PLK1 PBD inh inactive, VDR inh inactive, TrxR1 substrate inactive and rTrxR1 inhibitor 35µM.
`COc1cccc(Oc2cn[nH]c2-c2ccc(OCC(=O)NN)cc2O)c1` gave IDH1 R132H inh inactive, PLK1 PBD inh 38µM, VDR inh inactive, TrxR1 substrate inactive, Sfp PPTase inh inactive and rTrxR1 inhibitor inactive.
Screening Cc1cc(NC(=O)Nc2ccc3c(ccn3C)c2)sn1 returned IDH1 R132H inh inactive, PLK1 PBD inh inactive, VDR inh inactive, TrxR1 substrate inactive, Sfp PPTase inh 79.4µM and rTrxR1 inhibitor inactive.
CCOc1ccc(-c2nc(CSCC(=O)NC3CC3)c(C)o2)cc1 was read as IDH1 R132H inh inactive, PLK1 PBD inh inactive, VDR inh inactive, TrxR1 substrate inactive, Sfp PPTase inh inactive and rTrxR1 inhibitor inactive.
Screening Fc1ccc(-c2nc3c(Cl)cc(C(F)(F)F)cn3c2Cc2cccc(F)c2)cc1 returned PLK1 PBD inh inactive.
For Cc1ccc2c(c1)C(=O)C(=O)N2Cc1ccc(OC(C)C)cc1 the results were IDH1 R132H inh inactive, VDR inh inconclusive, TrxR1 substrate inactive and rTrxR1 inhibitor inactive.
For N#CC1=C(N)NC(SCC(=O)c2ccc(Cl)cc2)=C(C#N)C12CCCC2 the results were IDH1 R132H inh inconclusive, PLK1 PBD inh inactive, VDR inh inactive, TrxR1 substrate inactive, Sfp PPTase inh 50.1µM and rTrxR1 inhibitor inactive.
For O=[N+]([O-])c1ccc(Sc2ccncn2)c([N+](=O)[O-])c1 the results were IDH1 R132H inh inactive and PLK1 PBD inh inconclusive.
`O=C(c1ccccc1)N1N=C(c2ccco2)CC1c1cccs1` (stereo not drawn) gave IDH1 R132H inh inactive, PLK1 PBD inh 21.2µM, VDR inh inactive, TrxR1 substrate inactive, Sfp PPTase inh inactive and rTrxR1 inhibitor inactive.
`COC(=O)Nc1ccc(OCc2ccccc2)cc1` gave IDH1 R132H inh inactive, PLK1 PBD inh inactive, VDR inh inactive, TrxR1 substrate inactive, Sfp PPTase inh inactive and rTrxR1 inhibitor inactive.
For O=C(CSc1nc(-c2ccco2)nc2cc(=O)[nH]n12)Nc1ccccc1F the results were IDH1 R132H inh inactive, VDR inh inactive, TrxR1 substrate inactive and rTrxR1 inhibitor inactive.
N#CC(c1nc2ccccc2nc1N1CCCC1)S(=O)(=O)c1cccs1 (stereo not drawn) was read as IDH1 R132H inh inactive, PLK1 PBD inh inconclusive, VDR inh inactive, TrxR1 substrate inactive, Sfp PPTase inh 50.1µM and rTrxR1 inhibitor inactive.
`Cc1ccccc1N1C(=O)c2cc(N)ccc2N/C1=C\F` gave VDR inh inactive and Sfp PPTase inh inactive.
FC(F)(F)c1nnc(-c2ccccc2)nc1Sc1ccccc1 was read as IDH1 R132H inh inactive, PLK1 PBD inh inactive, VDR inh inactive, TrxR1 substrate inactive, Sfp PPTase inh inactive and rTrxR1 inhibitor inconclusive.
C[C@H](NC(=O)C1CCN(S(=O)(=O)c2ccccc2)CC1)C(=O)NCc1ccncc1 was read as IDH1 R132H inh inactive and PLK1 PBD inh inactive.
CCOCCCNC(=O)CSCc1nc(-c2ccc(SC)cc2)oc1C was read as IDH1 R132H inh inactive, PLK1 PBD inh 30µM, VDR inh inactive, TrxR1 substrate inactive, Sfp PPTase inh inactive and rTrxR1 inhibitor inactive.
For O=C(O)CCc1ccc(-c2ccccc2)n1CC(=O)O the results were IDH1 R132H inh inactive, PLK1 PBD inh inactive, VDR inh inactive, TrxR1 substrate inactive, Sfp PPTase inh inactive and rTrxR1 inhibitor inconclusive.
COc1cccc(OC)c1C1=Nn2c(nnc2-c2ccccc2O)SC1 was read as Sfp PPTase inh inactive.
For COc1c2occc2c(OC)c2c(=O)cc(C)oc12 the results were IDH1 R132H inh inactive, PLK1 PBD inh inactive, VDR inh inactive, TrxR1 substrate inactive, Sfp PPTase inh inactive and rTrxR1 inhibitor inactive.
